From PubChem BioAssay (NCI)
About 83,000 compounds went through this panel and 20% of them were active in at least one assay; those are over-represented in the sample as a whole.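 Testing used 96-well plates and a 48-hour single-concentration exposure. Example: -40 means 40% of the starting cells died.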 Unmarked numbers belong to inactive results. Activity calls are given as the source filed them. How the source made its calls: active means growth percent below 10; inactive means the rest.

How the values were obtained:
Experiment in all cases: NCI-60 one-dose screen, 48 h (100 = growth as untreated, 0 = no growth, -100 = all killed)
Conditions in all cases: 10 µM unless noted
T-47D breast = tested on: T-47D breast
BT-549 breast = tested on: BT-549 breast
MDA-MB-435 melanoma = tested on: MDA-MB-435 melanoma
SW-620 colon = tested on: SW-620 colon
MCF7 breast = tested on: MCF7 breast
HCT-116 colon = tested on: HCT-116 colon
HCC-2998 colon = tested on: HCC-2998 colon
KM12 colon = tested on: KM12 colon

Structure (SMILES)	growth (T-47D breast)	growth (BT-549 breast)	growth (MDA-MB-435 melanoma)	growth (SW-620 colon)	growth (MCF7 breast)	growth (HCT-116 colon)	growth (HCC-2998 colon)	growth (KM12 colon)
COc1ccc(C2=NN(C=O)C(c3cccc(Nc4ccnc5cc(Cl)ccc45)c3)C2)cc1 (stereo not drawn)	25.1%	1.59% (active)	11.7%	24.8%	15.7%	12%	57.8%	27.4%
O=C(O)c1ccc(CNS(=O)(=O)c2ccc3ccccc3c2)cc1	100%	104%	110%	99.8%	107%	109%	271%	101%
CCOc1cc(CCNS(=O)(=O)c2ccc(C)cc2)c(C(C)=O)cc1OCC	66% [100 µM]	73.4% [100 µM]	99.4% [100 µM]	92.9% [100 µM]	94.9% [100 µM]	77.6% [100 µM]	95.5% [100 µM]	67.2% [100 µM]
CCOC(=O)Nc1ccc2c3c(cccc13)-c1ccccc1-2	58.7%	26.1%	-9.66% (active)	14.9%	15.8%	16.6%	41.2%	18.3%
COc1ccc2c(=O)c(OC)c(-c3cc(OC)c(OC)c(OC)c3)oc2c1	76.1%	117%	105%	92.2%	88%	87.2%	82.5%	97.8%
c1ccc(COc2ccc(Nc3ncnc4c3cnn4-c3ccccc3)cc2)cc1	100%	106%	90.1%	98.7%	101%	106%	108%	98.2%
Fc1ccccc1C1c2ccccc2-c2nccn21 (stereo not drawn)	91.3%	106%	108%	107%	101%	90.1%	103%	93.8%
O=C1CNc2cc(Cl)ccc2N1	99.5%	97.7%	114%	105%	102%	104%	104%	103%
CCSCC1CC(O)(c2ccccc2)C(c2ccccc2)C(c2ccc(Cl)cc2)O1 (stereo not drawn)	-7.67% (active)	1.88% (active)	-17.3% (active)	1.98% (active)	0.0329% (active)	1.69% (active)	17.9%	-31.2% (active)
O=C1/C=C/[C@@H](O)[C@@H]2C[C@@H](O)C[C@H]2/C=C/CCC[C@H](CO)O1	32.5%	20.1%	18.5%	10.5%	-2.04% (active)	2.08% (active)	-22.5% (active)	2.96% (active)
O=c1c2c(=NCCCN3CCCC3)cc3c(=O)n(CCCN4CCCC4)c(=O)c4c(NCCCN5CCCC5)cc(c(O)n1CCCN1CCCC1)c2c4-3	-6.25% (active)	-29.9% (active)	-62.4% (active)	-3.24% (active)	0.241% (active)	2.72% (active)	-43.1% (active)	0.818% (active)
COc1c(Br)cc(C(c2cc(Br)c(OC)c(Br)c2)c2ccccc2C(=O)O)cc1Br	93.6%	82.8%	104%	99.9%	96.5%	90.2%	97.8%	103%
O=C1Nc2ccc(Cl)cc2[C@@](C#CC2CC2)(C(F)(F)F)O1	70.4%	117%	88%	107%	105%	82.9%	108%	86.1%
COc1cccc(N2CCN(c3cccc(C)n3)CC2)c1	115%	105%	95.1%	110%	95.4%	91%	107%	110%
BrC1CC(Br)c2c1c1c(c3c2C(Br)CC3Br)C(Br)CC1Br (stereo not drawn)	91.8%	125%	103%	83%	49.6%	80.9%	87.5%	129%
O=C(Nc1cccc(-n2cc(-c3ccncc3)c(-c3cc(O)cc(Cl)c3)n2)c1)Nc1ccc(Cl)c(Cl)c1	-5.53% (active)	0.544% (active)	-33.3% (active)	-33.8% (active)	2.74% (active)	-57.3% (active)	0.568% (active)	2.26% (active)
C=C1CCC2C(C)(COC(=O)CC)C(OC(=O)CC)CCC2(C)C1C/C=C1/C(=O)OCC1OC(=O)CC (stereo not drawn)	-51.9% (active)	83.6%	2.16% (active)	-62.2% (active)	-35.1% (active)	-100% (active)	-65.8% (active)	3.97% (active)
O=C1Nc2ccc(Cl)cc2/C1=C/c1cccs1	16.9%	95.4%	105%	103%	44.6%	99.2%	77.6%	86.8%
COc1ccc2c(c1)c(CC(=O)[Se]C)c(C)n2C(=O)c1ccc(Cl)cc1	80.6%	-80.8% (active)	-20% (active)	29.9%	16%	0.342% (active)	68.8%	61.6%
NC(=O)NC1(C(=O)O)CCCC1	93.6%	111%	107%	109%	98.9%	115%	108%	107%
CC(=O)Nc1c(Cl)cc2c(c1Cl)Cc1cc([N+](=O)[O-])ccc1-2	53.4%	84.4%	81%	81.5%	27.8%	72.6%	87.4%	78.2%
CCc1nn2c(-c3ccc(Cl)cc3C)c(-c3cc(OC)c(OC)c(OC)c3)nc2s1	58.8%	101%	81.3%	82.5%	50.7%	60.5%	86.3%	89%
COc1cnc2c(c1)C(=O)c1c-2n(CCCN2CCCC2)c(=O)c2cc(F)ccc12	-4.54% (active)	-6.57% (active)	16%	-33.2% (active)	3.93% (active)	-77.3% (active)	16.9%	-12.6% (active)
O=C1/C(=C/c2cccc(Cl)c2)CCc2ccccc21	101%	102%	96.6%	56.4%	50.5%	93%	102%	87.9%
CCOC(=O)C1=CCC(n2cc(C)c(=O)[nH]c2=O)O1 (stereo not drawn)	99.1%	120%	113%	105%	119%	102%	110%	96%
O=C(CN1CCN(c2ccc(Cl)cc2)CC1)N1CCN(c2nnc(-c3ccccc3)c(-c3ccccc3)n2)CC1	19.7%	44.9%	48.8%	46.9%	20.9%	16.7%	56.9%	36.6%
